Test results from PubChem BioAssay (Tox21).
Results filed as inconclusive are left out. Active and inactive are the calls of the source. Unless noted, calls follow the shape of the dose curve; as a rule, active = well fitted curve in the direction sought with a large enough effect in the repeat runs; inconclusive = weak or mixed curves; inactive = no such curve, though single readings can be large; an effect the other way counts as inactive or inconclusive.

How the values were obtained:
[1] = molecular target: Thyrotropin receptor (Homo sapiens) (UniProt P16473); experiment: qHTS assay to identify small molecule agonists of the thyroid stimulating hormone receptor (TSHR) signaling pathway (AID 1224843; calls by dose curve; also: nearly all actives have a fitted effect of over 45% in size)
Summary of the method: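 Screening of the Tox21 10K collection used HEK293 cells engineered with TSHR at 800 cells per well. After a 30-min room-temperature compound exposure, HTRF cAMP reagents were added and fluorescence recorded 1 h later.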

[2] = qHTS assay to identify small molecule agonists of the hypoxia (HIF-1) signaling pathway - cell viability counter screen (AID 1224844; calls by dose curve; also: nearly all actives have a fitted effect of over 50% in size)
Summary of the method: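 HRE-bla ME-180 cells, 2,000/well in 0.5% dialyzed FBS medium, treated 17 h at 37C with compounds. Viability read in the same wells as the bla reporter, by CellTiter-Glo luminescence after 30 min at room temperature.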

[3] = qHTS assay to identify small molecule agonists of H2AX (AID 1224845; active = well fitted activation curve with a large enough effect in the signal ratio in the repeat runs, not every such curve was filed as active; the % refers to the signal ratio)
Summary of the method: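 Phospho-H2AX Ser139 measured by HTRF (ex 320 nm; em 665 and 620 nm) after 24 hr antibody incubation. Compounds, 15 concentrations, 0.76% DMSO, were applied to CHO-K1 cells for 3hr at 37C before lysis.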

[4] = qHTS assay to identify small molecule agonists of the hypoxia (HIF-1) signaling pathway (AID 1224846; active = well fitted activation curve with a large enough effect in the signal ratio in the repeat runs, not every such curve was filed as active; the % refers to the signal ratio)
Summary of the method: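 HRE-bla ME-180 beta-lactamase reporter cells in medium with 0.5% dialyzed FBS, pre-incubated 5 h then exposed to compounds 17 h at 37C, 5% CO2; reporter induction read with CCF4-AM FRET substrate.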

[5] = qHTS assay to identify small molecule agonists of H2AX - cell viability counter screen (AID 1224847; calls by dose curve;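 also: wild-type CHO-K1 cells; top concentration of the series differs between compounds; nearly all actives have a fitted effect of over 30% in size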)
Summary of the method: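 Cells plated first: CHO-K1, 1000 per well in 10% FBS medium, incubated overnight at 37C. Then 15-point compound titration added (final DMSO 0.76%) for 3 hr. Finally CellTiter-Glo added and luminescence read.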

[6] = qHTS assay to identify small molecule antagonists of the estrogen related receptor (ERR) signaling pathway from Tox21 library (AID 1224848); also: nearly all actives have a fitted effect of over 50% in size
Summary of the method: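 Antagonist-mode screen of the Tox21 10K library in an NTP-provided ERR reporter cell line; 18 h compound exposure at 37 C, luminescence measured with ONE-Glo.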

[7] = qHTS assay to identify small molecule agonists of the estrogen related receptor (ERR) signaling pathway from Tox21 library (AID 1224849; calls by dose curve; also: nearly all actives have a fitted effect of over 15% in size); conditions: ERR reporter cell line, ONE-Glo luciferase, 18 h; at 92.4 µM (top of the series) unless noted
Summary of the method: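 ERR reporter cells (NTP line) pre-incubated 6 hours at 37 C, then exposed to compounds for 18 hours at 37 C. ONE-Glo luciferase luminescence was read after 30 minutes at room temperature.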

[8] = qHTS RealTime-Glo MT Cell Viability Assay in HepG2 cells - 24 hour (AID 1224867); also: nearly all actives have a fitted effect of over 50% in size
Summary of the method: (§1)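 HepG2 suspension premixed with RealTime-Glo reagents is plated at 600 cells per well and left 5 h at 37 C/5% CO2. Compounds in DMSO then go in, and bioluminescence reflecting viable cell number is recorded over 40 h.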

[9] = qHTS RealTime-Glo MT Cell Viability Assay in HEK293 cells - 32 hour (AID 1224868); also: top concentration of the series differs between compounds; nearly all actives have a fitted effect of over 50% in size
Summary of the method: (§2)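 Reads taken at 0, 8, 16, 24, 32 and 40 h from the same wells. HEK293 cells (600/well) carried RealTime-Glo reagents from seeding, with compound added after a 5 h settle at 37 C.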

[10] = A CellTox Green Cytotoxicity Assay to monitor cytotoxicity in HEK293 cells - 0 hour (AID 1224869); also: nearly all actives have a fitted effect of over 50% in size
Summary of the method: (§3)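 HEK293 cells, 600/well, were preincubated 5 hours and then exposed to compounds at 37 C for up to 40 hours. A cell-impermeant cyanine dye staining dead-cell DNA was read by fluorescence at 0, 8, 16, 24, 32 and 40 h time points.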

[11] = qHTS RealTime-Glo MT Cell Viability Assay in HepG2 cells - 40 hour (AID 1224870); also: nearly all actives have a fitted effect of over 50% in size
Summary of the method: (§4)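 Real-time viability: cells seeded at 600 per well together with NanoLuc and cell-permeant prosubstrate, compounds added after 5 h incubation. Luminescence tracked at 0, 8, 16, 24, 32 and 40 h of exposure.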

[12] = A CellTox Green Cytotoxicity Assay to monitor cytotoxicity in HEK293 cells - 40 hour (AID 1224871); also: nearly all actives have a fitted effect of over 45% in size
Summary of the method: as §3

[13] = qHTS RealTime-Glo MT Cell Viability Assay in HEK293 cells - 16 hour (AID 1224872)
Summary of the method: as §2

[14] = qHTS RealTime-Glo MT Cell Viability Assay in HepG2 cells - 8 hour (AID 1224873); also: nearly all actives have a fitted effect of over 55% in size
Summary of the method: as §4

[15] = qHTS RealTime-Glo MT Cell Viability Assay in HEK293 cells - 40 hour (AID 1224874); conditions: RealTime-Glo luminescence; max response: active compounds read low; also: nearly all actives have a fitted effect of over 50% in size
Summary of the method: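 600 cells/well were plated with the nonlytic NanoLuc/prosubstrate reagent, pre-incubated 5 h, then given 23 nL of compound in DMSO. Incubation at 37 C for 40 h, with luminescence from viable-cell-reduced substrate read repeatedly from 0 h.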

[16] = A CellTox Green Cytotoxicity Assay to monitor cytotoxicity in HEK293 cells - 24 hour (AID 1224875); also: nearly all actives have a fitted effect of over 45% in size
Summary of the method: as §3

[17] = A CellTox Green Cytotoxicity Assay to monitor cytotoxicity in HepG2 cells - 16 hour (AID 1224876); also: nearly all actives have a fitted effect of over 45% in size
Summary of the method: (§5)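 HepG2 cells, 600/well, preincubated 5 h with CellTox Green dye, then exposed to Tox21 compounds in DMSO at 37 C for up to 40 h. Dead-cell DNA fluorescence read at the indicated time point.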

[18] = qHTS RealTime-Glo MT Cell Viability Assay in HepG2 cells - 32 hour (AID 1224877); also: nearly all actives have a fitted effect of over 55% in size
Summary of the method: as §1

[19] = A CellTox Green Cytotoxicity Assay to monitor cytotoxicity in HepG2 cells - 24 hour (AID 1224878); also: nearly all actives have a fitted effect of over 45% in size
Summary of the method: as §5

[20] = A CellTox Green Cytotoxicity Assay to monitor cytotoxicity in HepG2 cells - 40 hour (AID 1224879); also: nearly all actives have a fitted effect of over 40% in size
Summary of the method: as §5
% is scaled to controls: 0 for no effect and ±100 for the full control effect.

Thyrotropin receptor (Homo sapiens), sequence (P16473 whole entry, looked up): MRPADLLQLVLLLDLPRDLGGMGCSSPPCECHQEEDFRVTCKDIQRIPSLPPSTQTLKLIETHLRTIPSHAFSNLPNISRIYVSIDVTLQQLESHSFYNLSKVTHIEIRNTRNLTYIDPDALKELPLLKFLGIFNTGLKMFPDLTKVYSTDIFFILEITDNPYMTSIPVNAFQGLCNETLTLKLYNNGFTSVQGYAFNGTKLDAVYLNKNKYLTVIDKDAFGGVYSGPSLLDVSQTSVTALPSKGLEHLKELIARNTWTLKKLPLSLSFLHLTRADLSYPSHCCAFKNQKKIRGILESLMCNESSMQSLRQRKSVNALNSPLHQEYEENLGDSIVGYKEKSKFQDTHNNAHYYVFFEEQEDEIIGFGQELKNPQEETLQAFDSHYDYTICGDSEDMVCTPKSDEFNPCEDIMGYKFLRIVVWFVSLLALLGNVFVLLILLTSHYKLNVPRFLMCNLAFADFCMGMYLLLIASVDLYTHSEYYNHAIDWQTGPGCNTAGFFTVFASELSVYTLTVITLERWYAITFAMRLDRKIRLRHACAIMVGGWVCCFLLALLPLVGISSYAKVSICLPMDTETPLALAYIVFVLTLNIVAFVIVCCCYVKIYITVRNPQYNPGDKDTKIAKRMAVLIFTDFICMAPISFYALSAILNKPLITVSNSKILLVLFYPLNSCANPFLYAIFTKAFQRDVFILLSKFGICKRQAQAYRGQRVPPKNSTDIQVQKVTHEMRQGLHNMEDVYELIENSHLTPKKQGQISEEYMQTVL

CCOC(C)(C)C
inactive: Potency [1] | Potency [2] | outcome [3] | outcome [4] | Potency [5] | Potency [6] | activity change, positive = activation [7] 3.27% | Potency [8] | Potency [9] | Potency [10] | Potency [11] | Potency [12] | Potency [13] | Potency [14] | max response [15] 7.98% | Potency [16] | Potency [17] | Potency [18] | Potency [19] | Potency [20]

CCc1ccc(O)c(OC)c1
inactive: Potency [1] | Potency [2] | outcome [3] | outcome [4] | Potency [5] | Potency [6] | activity change, positive = activation [7] 4.86% | Potency [8] | Potency [9] | Potency [10] | Potency [11] | Potency [12] | Potency [13] | Potency [14] | max response [15] 4.24% | Potency [16] | Potency [17] | Potency [18] | Potency [19] | Potency [20]

CCCCCCCCCCCC
inactive: Potency [1] | Potency [2] | outcome [3] | outcome [4] | Potency [5] | Potency [6] | activity change, positive = activation [7] 11.3% | Potency [8] | Potency [9] | Potency [10] | Potency [11] | Potency [12] | Potency [13] | Potency [14] | Potency [17] | Potency [18] | Potency [19] | Potency [20]

C=CCS(=O)(=O)O
inactive: Potency [1] | Potency [2] | outcome [3] | outcome [4] | Potency [5] | Potency [6] | activity change, positive = activation [7] 4.55% | Potency [8] | Potency [9] | Potency [10] | Potency [11] | Potency [12] | Potency [13] | Potency [14] | Potency [16] | Potency [17] | Potency [20]

CC1(C)CO[C@@H](CC(=O)O)CN1
inactive: Potency [1] | Potency [2] | outcome [3] | outcome [4] | Potency [5] | Potency [6] | activity change, positive = activation [7] 0.501% [at 42.5 µM] | Potency [8] | Potency [9] | Potency [10] | Potency [11] | Potency [12] | Potency [13] | Potency [14] | max response [15] 4.58% | Potency [16] | Potency [17] | Potency [20]

Cc1c(NC(C)C)c(=O)n(-c2ccccc2)n1C
inactive: Potency [1] | Potency [2] | outcome [3] | outcome [4] | Potency [5] | Potency [6] | activity change, positive = activation [7] 0.236% [at 42.5 µM] | Potency [8] | Potency [9] | Potency [10] | Potency [11] | Potency [12] | Potency [13] | Potency [14] | Potency [18] | Potency [19] | Potency [20]

CCO[Si](CCC1CCC2OC2C1)(OCC)OCC (configuration not stated)
inactive: Potency [1] | Potency [2] | outcome [3] | outcome [4] | Potency [5] | Potency [6] | activity change, positive = activation [7] 3.88% | Potency [8] | Potency [9] | Potency [10] | Potency [11] | Potency [12] | Potency [13] | Potency [14] | max response [15] 14.1% | Potency [16] | Potency [17] | Potency [18] | Potency [19] | Potency [20]

C/C=C(\C)C#N
inactive: Potency [1] | Potency [2] | outcome [3] | outcome [4] | Potency [5] | Potency [6] | activity change, positive = activation [7] 0.294% | Potency [8] | Potency [9] | Potency [10] | Potency [11] | Potency [12] | Potency [13] | Potency [14] | max response [15] -3.01% | Potency [16] | Potency [17] | Potency [18] | Potency [19] | Potency [20]

O=c1cc(CO)occ1O
inactive: Potency [1] | Potency [2] | outcome [3] | outcome [4] | Potency [5] | Potency [6] | activity change, positive = activation [7] 3.24% [at 42.5 µM] | Potency [8] | Potency [9] | Potency [10] | Potency [11] | Potency [12] | Potency [13] | Potency [14] | max response [15] 3.18% | Potency [16] | Potency [17] | Potency [18] | Potency [19] | Potency [20]

CC(C)CNCC(C)C
inactive: Potency [1] | Potency [2] | outcome [3] | outcome [4] | Potency [5] | Potency [6] | activity change, positive = activation [7] 1.17% | Potency [8] | Potency [9] | Potency [10] | Potency [11] | Potency [12] | Potency [13] | Potency [14] | max response [15] 0.947% | Potency [16] | Potency [17] | Potency [18] | Potency [19] | Potency [20]

CC(=O)Nc1ccc(S(N)(=O)=O)cc1
inactive: Potency [1] | Potency [2] | outcome [3] | outcome [4] | Potency [5] | Potency [6] | activity change, positive = activation [7] 4.26% | Potency [8] | Potency [9] | Potency [10] | Potency [11] | Potency [12] | Potency [13] | Potency [14] | max response [15] 14.7% | Potency [16] | Potency [18] | Potency [19] | Potency [20]

CCCCCSCCCCC
inactive: Potency [1] | Potency [2] | outcome [3] | outcome [4] | Potency [5] | Potency [6] | activity change, positive = activation [7] 6.38% | Potency [8] | Potency [9] | Potency [10] | Potency [11] | Potency [12] | Potency [13] | Potency [14] | max response [15] -8.65% | Potency [16] | Potency [17] | Potency [20]

N[C@H]1CN(c2c(F)cc3c(=O)c(C(=O)O)cn(C4C[C@H]4F)c3c2Cl)CC12CC2 (some centres not stated)
inactive: Potency [1] | Potency [2] | outcome [3] | outcome [4] | Potency [5] | Potency [6] | activity change, positive = activation [7] 5.03% [at 42.5 µM] | Potency [8] | Potency [9] | Potency [10] | Potency [11] | Potency [12] | Potency [13] | Potency [14] | max response [15] 11.4% | Potency [16] | Potency [17] | Potency [18] | Potency [19] | Potency [20]
